{"source": "ChEMBL document CHEMBL1201862", "about": "“PubChem BioAssay data set” (2004)", "note": "About 25,000 (6.9%) of roughly 360,000 compounds were called active. About 9% were inconclusive and are not listed. The rule behind the calls is not given here. The sample as a whole holds a higher share of actives than the screen did."}
{"target": "Luciferin 4-monooxygenase (Photinus pyralis) (UniProt P08659)", "sequence (P08659 whole entry)": "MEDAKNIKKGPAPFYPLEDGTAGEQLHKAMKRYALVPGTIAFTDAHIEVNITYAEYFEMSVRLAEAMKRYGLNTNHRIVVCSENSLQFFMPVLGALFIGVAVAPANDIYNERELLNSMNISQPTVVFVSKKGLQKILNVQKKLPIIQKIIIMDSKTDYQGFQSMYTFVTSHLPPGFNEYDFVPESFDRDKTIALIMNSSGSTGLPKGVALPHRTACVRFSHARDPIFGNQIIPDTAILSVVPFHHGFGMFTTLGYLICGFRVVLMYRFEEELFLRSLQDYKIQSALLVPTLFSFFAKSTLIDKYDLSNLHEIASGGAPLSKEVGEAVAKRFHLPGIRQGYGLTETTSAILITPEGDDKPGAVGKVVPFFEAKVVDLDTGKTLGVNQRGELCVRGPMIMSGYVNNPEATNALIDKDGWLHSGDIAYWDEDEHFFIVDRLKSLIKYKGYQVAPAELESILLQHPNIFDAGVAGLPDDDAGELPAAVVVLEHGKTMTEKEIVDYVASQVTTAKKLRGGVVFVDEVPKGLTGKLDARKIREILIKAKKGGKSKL", "test": "qHTS profiling assay for firefly luciferase inhibitor/activator using purified enzyme and Km concentrations of substrates (counterscreen for miR-21 project). [Related pubchem assays (depositor defined):AID2288, AID2289, AID2598, AID411]", "type": "functional"}
{"smiles": "O=C(O)c1cc(-c2ccc(F)cc2F)ccc1O", "Potency": "15.1 µM (active)"}
{"smiles": "Cc1ccccc1N=C(S)N(CCCN1CCOCC1)Cc1cccnc1", "Potency": "inactive"}
{"smiles": "O=C(NC1CCCC1)c1cc(Cl)ccc1[N+](=O)[O-]", "Potency": "inactive"}
{"smiles": "Cn1c(NCCN2CCOCC2)nc2c1c(=O)n(Cc1cccc(Cl)c1)c(=O)n2C", "Potency": "inactive"}
